Sampled rows, rich in hits. Any-hit rate of the full collection: about 0.52%.
S aureus helic – S. aureus DNA helicase inhibition; hit rate 0.05% among 120,000; purified S. aureus helicase, fluorescence unwinding assay; inhibition, % (no concentration beside the values); in the data active = inhibition above about 25%, passing the limit was not always enough
Sa growth inh – S. aureus growth inhibition. relative growth, % (test concentration not listed). AID 720641. S. aureus RN4220 growth, OD600, 20 h, 42 °C; hits give low values. hit rate 0.53% among 170,000;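 active = relative growth at most 50% at the other temperature and 20+ points below 30 °C, or under 10% at both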
Numbers stand for hits; n = inactive; x = no result shown; ! = not active in a repeat.

SMILES	S aureus helic	Sa growth inh
COc1ccc(C(=O)N2CCc3cc(OC)c(OC)cc3C2C)cc1 (centres undefined)	x	n
CC1COc2c(N3CCN(C)CC3)c(F)cc3c(=O)c(C(=O)OCc4ccccn4)cn1c23 (centres undefined)	n	-1.0
c1csc(-c2nnc(CON=C3c4ccccc4-c4ccccc43)o2)c1	n	n
Nc1nc(N)nc(CSc2nnc(-c3ccccc3)n2-c2ccc(F)cc2)n1	n	n
O=C(NC(c1cccs1)c1ccc2cccnc2c1O)C1CCCCC1 (centres undefined)	n	n
Cc1cc(C)c(NC(=O)c2cn3c4c(c(N5CCN(C)CC5)c(F)cc4c2=O)OCC3C)c(C)c1 (centres undefined)	n	n
O=C(O)Cc1nnc(-c2ccc3c(c2)OCO3)o1	n	n
C#CCn1c(CSc2ccccc2)nc2ccccc21	n	n
O=C(Nc1cccc(F)c1)NC1CCCC1	n	n
COc1cc(OC)c(OC)cc1CNCc1cccnc1	n	n
CSc1ccc(S(=O)(=O)N(C)C)cc1	n	n
Cc1ccc(C)n1-c1ccc(C(=O)OCc2nc3ccsc3c(=O)[nH]2)cc1	n	48
NCCN1C(=O)S/C(=C\c2ccc(Cl)c(Cl)c2)C1=O	n	-0.6
CS(=O)(=O)c1sc(Br)c2c1C(=O)CCC2	x	n
N=C1/C(=C2\Nc3ccccc3S2)CC(=O)N1Cc1ccco1	n	n
Cc1cc(C(C)(C)CC(C)(C)C)ccc1OCCOCC[N+](C)(C)Cc1ccccc1	x	0.9
O=C(c1cc2c(Cl)nc3ccccc3c2s1)N1CCCC1	n	n
Cc1cc(C=C(C(=O)O)C(=O)O)c(C)n1Cc1ccco1	n	n
N#C/C(=C\c1ccc(F)cc1)c1c[nH]c2ccccc12	x	42
O=C(Oc1cccc2cccnc12)c1cc(C(F)(F)F)cc(C(F)(F)F)c1	x	1.3
C=CCc1c(CCC)nc(-c2ccccn2)[nH]c1=O	x	-0.3
CCc1nc2cccnc2n1-c1ccc(C(=O)N2CCCCC2)cc1	n	n
COc1ccc(/C=N/n2ncc3ccccc32)cc1	n	26.9
Cc1ccc(NC(=O)CN2C(=O)CSCC2=O)cc1	n	n
O=C(NCc1ccccn1)c1cccc(C(F)(F)F)c1	n	n
SMILES	S aureus helic	Sa growth inh
CCOCCCn1c(C)c(C)c(C#N)c1N	n	n
O=C(Oc1cccc2cccnc12)c1cccc(F)c1	n	1.6
N#Cc1c(N)[nH]c(=S)c(C(N)=O)c1-c1cccc(Br)c1	n	0.3
Oc1ccc(Cl)cc1-c1csnn1	n	n
O=C1N=c2ccccc2=C1N=Nc1c(O)[nH]c2ccccc12	n	n
Cc1cc2nc3ccc(=[N+](C)C)cc-3sc2cc1N	132	n
O=C(O)CN1C(=O)c2ccccc2C1=O	n	n
S=C(Nc1ccc(Cl)c(Cl)c1)NC1CCCC1	x	1.3
CC(C)S(=O)(=O)c1oc(-c2ccc(F)cc2)nc1S(=O)(=O)c1ccccc1	x	1.3
Cc1[nH]c2ccc(C(=O)Nc3ccccc3F)cc2c1C	n	n
Cc1no[n+]([O-])c1COc1cccc(/C=C2\SC(=S)NC2=O)c1	n	-0.8
O=C(CSc1ccccc1Cl)N1CCCC1	n	n
Cc1nc2c(C(=O)NCCC(C)C)c[nH]n2c(=O)c1Cl	n	n
O=C(CSc1nccc(-c2cccs2)n1)Nc1cccc(C(F)(F)F)c1	x	n
O=C(NCc1cccs1)c1cccn2c(=O)c3c4c(sc3nc12)CCCC4	n	n
Cc1ccc2c(c1)c1c3n2CCCNC3CCC1 (centres undefined)	n	n
Cc1nn(C)c(C)c1Sc1ccc(Br)cc1	n	n
N#Cc1cc(C#N)c(SCC(=O)N2CCNC2=O)nc1N	n	n
CCc1[nH]c(=S)c(C#N)c(-c2ccccc2)c1C(=O)OC	n	n
Cc1cc(C)n2c(SCC(=O)N3CCc4ccccc43)nnc2n1	n	n
O=C(Oc1cccc2cccnc12)C1CCCCC1	n	n
O=C(Oc1ccc(Cl)cc1)c1cc(-c2ccc3c(c2)OCCO3)on1	x	n
Oc1ccc(N=Cc2ccccc2O)cc1	n	n
CC(C)=CC(=O)N1CCN(c2cccc(C(F)(F)F)c2)CC1	n	n
N=C1/C(=C2\Nc3ccccc3S2)CC(=O)N1CCc1ccccc1	n	1.4
SMILES	S aureus helic	Sa growth inh
COc1ccc(-n2c(-c3ccccc3)csc2=NC(=O)c2ccccc2)cc1	n	n
NNc1ccc2c(Cl)cc(Cl)c(O)c2n1	n	4.2
O=C(O)CNCC(O)Cn1c2ccccc2c2ccccc21 (centres undefined)	n	n
CN(C)c1ccc(C2=CC=CC(=C3C=CC(=[N+](C)C)C=C3)O2)cc1	74	2.5
Cc1ccc(CNC(=O)c2c[nH]n3c(=O)c(Cc4ccc(F)cc4Cl)c(C)nc23)cc1	x	0.6
CCCc1nc(-c2ccccn2)[nH]c(=O)c1Cc1c(F)cccc1Cl	n	n
COc1ccc(CNC(=O)C(C)N2CCN(c3ccc(C(F)(F)F)cn3)CC2)cc1 (centres undefined)	n	n
COC(=O)c1ccc2[nH]c3c(c2c1)CCCC3	n	n
Fc1ccc(Nc2nc3ccccc3nc2Nc2ccc(F)cc2)cc1	n	-0.4
O=C(NCc1ccccc1)c1nc(S(=O)(=O)Cc2ccc(F)cc2)ncc1Cl	x	n
N#Cc1cccc(NC(=O)c2cc3c(s2)-c2ccccc2OC3)c1	n	n
O=C1S/C(=C\c2ccc(Cl)cc2)C(=O)N1Cc1ccccc1	n	n
COc1[nH]c2ccccc2c1/C=N/O	n	n
O=C(Oc1cccc2cccnc12)c1ccccc1	n	1.7!
Oc1c(CN2CCCCC2)ccc2cccnc12	n	n
CC1CCC2(CC1)NC(=O)N(Nc1ccc(S(=O)(=O)N3CCCC3)cn1)C2=O (centres undefined)	n	n
COc1cc2c3nc4n(c(=O)c3n(C)c2cc1OC)CCS4	49	n
CN(c1ccc(C(=O)O)cc1)S(C)(=O)=O	n	n
Cn1ccnc1SC(=O)N1c2ccccc2Sc2ccccc21	n	n
COc1cc2cc3c4c(cc(OC)c(OC)c4c2cc1OC)CCN3C	n	6.6
CCOc1ccc(OCC)c(NC(=O)C2(S(=O)(=O)c3ccc(Cl)cc3)CC2)c1	n	n
O/N=C/c1ccco1	n	n
CN(C)c1ccc2nc3ccc(=[N+](C)C)cc-3sc2c1	x	n
CCc1ccc2c(CC(=O)N3CCN(S(=O)(=O)c4ccc5c(c4)OCCO5)CC3)coc2c1	n	n
Nc1cccnc1Nc1ccccc1	n	6.4
SMILES	S aureus helic	Sa growth inh
Cc1cc2c(CCl)cc(=O)oc2cc1C(C)C	n	n
COc1ccccc1NC(=O)/C=N/OCc1nc2sc(C)c(C)c2c(=O)[nH]1	n	n
Cc1[nH]nc(-c2ccc(O)c(C)c2O)c1Oc1ccccc1	n	n
O=c1cc(-c2ccccc2)c2ccc(O)c(O)c2o1	58	x
C=CCN(C(=O)CCc1c(C)nn(-c2ccccc2)c1C)c1nc2c(s1)CCCC2	n	n
N#C/C(=C\c1ccc(C(F)(F)F)cc1)c1cccs1	x	n
O=C(CN1CCN(c2ccccc2)CC1)NC1CC1	n	n
CC(C)(C)c1ccc(C(=O)Nc2ccc(S(N)(=O)=O)cc2)cc1	n	2.7
C/C(=N\OC(=O)c1ccc(C(F)(F)F)cc1)c1cc[nH]c1	n	n
CC(C)N1CCc2c(sc(NC(=O)C3=COCCO3)c2C(N)=O)C1	42	n
CCn1c(O)c(N=NS(=O)(=O)c2ccc(C)cc2)c2cc(Cl)ccc21	n	0.8
O=C1C(Sc2ncn[nH]2)=C/C(=N/S(=O)(=O)c2cccs2)c2ccccc21	n	1.4
CC(C)CNS(=O)(=O)c1ccc2nc(NC(=O)c3ccccn3)sc2c1	n	n
Cc1cc(C)c(Nc2n[nH]c(=O)[nH]2)cc1C	n	n
Cc1nccn1CC(=O)N1c2ccccc2Sc2ccccc21	n	-0.3
